This excerpt belongs to a sample that is enriched for hits.
Shiga toxin inh = Shiga toxin inhibition. hit rate 9.2% among 290,000. inhibition, % at 38.7 µM. Vero cells, Shiga toxin protein synthesis inhibition reporter; in the data active means inhibition mostly above about 28%, no sharp cut-off; inactive means mostly below about 43%; further: 0% is about no effect
Marburg entry inh = blocks Marburg virus binding to or entry into cells. hit rate 1.8% among 300,000. AID 540276. Marburg virus pseudotyped entry inhibition, cell reporter. Potency, µM (titrated, usually from 37.8 µM), for the others: at the highest dose activity change, negative = inhibition, usual class: inhibitors; calls by dose curve; tested in HEK293 cells; further: potency means the concentration at half of the fitted maximal effect; on the % scale 0 is the no-effect control and ±100 the full control effect
Lassa entry inh = blocks Lassa virus binding to or entry into cells | Lassa virus pseudotype entry inhibition, cell reporter | Potency, µM (doses to about 37.9 µM), without a hit: at the top dose activity change, negative = inhibition, actives largely listed as inhibitors | hit rate 1.2% among 300,000 | AID 540256; calls by dose curve; tested in HEK293 cells; further: potency means the concentration at half of the fitted maximal effect; on the % scale 0 is the no-effect control and ±100 the full control effect; nearly all actives have a fitted effect of over 50% in size
Cycloheximide cs = affects cycloheximide protein synthesis inhibition readout, counter-screen. cell reporter, cycloheximide protein synthesis inhibition counterscreen. max response, %. hit rate 12% among 300,000; in the data active means max response mostly above about 13%, no sharp cut-off; inactive means mostly below about 14%; further: read at 38.3 µM for the half of the compounds with a filed dose; 0% is about no effect
AMA1 RON2 block = AMA1-RON2 (P. falciparum) interaction inhibition; AlphaScreen AMA1-biotinylated RON2 peptide binding; hit rate 0.2% among 360,000; Potency, µM (doses to about 58.2 µM), for the others: at the highest dose activity change, negative = inhibition, actives largely listed as inhibitors; AID 720542; active means well fitted inhibition curve with a large enough effect; inconclusive means small, poorly fitted or top-dose-only effect; inactive means no such curve, though single readings can be large or run the other way;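 further: potency means the concentration at half of the fitted maximal effect; 0% = vehicle wells and -100% = peptide control; nearly all actives have a fitted effect of over 45% in size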
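AMA1 (3D7) with his tag at 25 nM final met compounds first, then biotinylated RON2 peptide at 25 nM; detection used donor plus acceptor beads, 10 µg/mL apiece, read by AlphaScreen after 30 min at room temperature.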
An asterisk follows results filed as active; ? = inconclusive; nt = no result given; [ ] = dose if it differs, or a comment.

SMILES | Shiga toxin inh | Marburg entry inh | Lassa entry inh | Cycloheximide cs | AMA1 RON2 block
COCCNC(=O)c1nc2ccccc2s1 | 44.3* | ? | -2.5%[46.1 µM] | 23.8 | ?
O=C1Nc2ccccc2C(=O)N(C2CCCC2)C1C(=O)NC1CC1 (centres undefined) | nt | nt | nt | nt | -3.4%
CCCc1ccc2oc(C(=O)NCc3nnc(C)o3)c(C)c2c1 | 97.2* | -28.8%[46.1 µM] | ? | 44.7* | 2.1%
N=c1c2c(n(Cc3cccc(Cl)c3)c3c1CCC3)CCCC2 | 8.7 | ? | ? | -2.5 | -4.3%
COc1ccc(C(CNC(=O)c2cccc([N+](=O)[O-])c2)N2CCOCC2)cc1 (centres undefined) | nt | 7.4%[46.1 µM] | 12.4%[46.1 µM] | nt | nt
c1cc2cc(-c3c(-c4ccc5c(c4)OCO5)noc3-c3ccsc3)ccc2[nH]1 | 49.9* | nt | nt | 39.3* | -8.1%
CCOC(=O)CN1C(=O)S/C(=C/c2ccco2)C1=O | 20.0 | 3.6% | ? | 15.1* | 1.7%
Cc1c(CCOC(=O)c2ccc(N3CCOCC3)c([N+](=O)[O-])c2)sc[n+]1CC#N | 13.5 | ? | 13µM* | 14.6 | 35.7%
CCN(CC)S(=O)(=O)c1cccc(C(=O)N/N=C(\C)c2cccs2)c1 | 74.4* | 9.5%[46.1 µM] | ? | 31.3* | 95.1%
O=C(Sc1ccc(Cl)cc1)c1ccccn1 | nt | ? | -27.2%[46.1 µM] | nt | 39.6%
CCOC(=O)c1cc2sccc2n1CC(=O)OC | -14.1 | -9.0% | 6.1% | 0.9 | -11.2%
CCOc1ccccc1OCC(=O)Nc1nc2ccccc2[nH]1 | 51.6* | 1.9%[46.1 µM] | nt | 22.4* | 44.4%
C#CCN1C(=O)S/C(=C/c2cc(C)n(CC)c2C)C1=O | 102.6* | ? | ? | 73.7* | -16.5%
COc1cccc(C(=O)NCCC2=CCCCC2)c1 | 74.2* | ? | -16.2% | 30.2* | 21.3%
COc1ccc(CNC(=O)Cn2cccc2C(=O)c2ccccc2)cc1 | 40.3* | nt | nt | 34.1* | 7.1%
O=C(OCC(=O)N1CCOCC1)c1cccc(F)c1 | 93.6* | -0.5%[46.1 µM] | ? | 47.9* | -1.5%
Cc1nc2nc(SCC(=O)N(C)Cc3ccccc3)nn2c(C)c1Cc1ccccc1Cl | nt | -8.5%[46.1 µM] | 5.9%[46.1 µM] | nt | nt
CC(C)CON=C1C[C@@H](O)[C@@H](O)[C@@H]2[C@H]3C(=O)N(Cc4ccccc4)C(=O)[C@@H]3CC[C@@H]12 | nt | 0.7%[14.2 µM] | nt | nt | nt
COc1cccc(-c2nc3ccccc3c(=O)o2)c1 | 25.4 | ? | 12.8% | 19.3* | 4.6%
CC(=O)N1CCC(=NNc2nc3ccccc3s2)CC1 | 91.4* | nt | nt | 45.2* | 42.4%
COc1ccc(/C=C/C(=O)N(C(C)C)C(C)C)cc1Br | 50.8* | -2.4% | 2.3% | 23.7* | -1.9%
CCn1c(C)nc2cc(C(=O)NNC(=S)Nc3ccc(Cl)cc3)ccc21 | 25.2 | nt | nt | 22.2* | 115.6%
C#CCOCCOCCOCCNc1nc(N2CCN(C(=O)Cn3cc(CC(C)O)nn3)CC2)nc(N2CCN(C(=O)[C@H](C)n3cc(CCC(=O)O)nn3)CC2)n1 (some centres undefined) | nt | nt | nt | nt | -0.9%
Cc1ccc(C(=O)NCCC2=CCCCC2)cc1S(=O)(=O)N1CCOCC1 | nt | ? | -3.7%[46.1 µM] | nt | -5.5%
O=C1C=C(c2ccc3cc[nH]c3c2)C[C@@H](c2ccc3c(c2)OCO3)C1 | nt | nt | nt | nt | -9.5%
SMILES | Shiga toxin inh | Marburg entry inh | Lassa entry inh | Cycloheximide cs | AMA1 RON2 block
CCOC(=O)C1CCN(C(=O)c2cc3cc(Cl)ccc3[nH]2)CC1 | 48.9* | 0.1%[46.1 µM] | -5.8% | 22.5* | 1.7%
Cc1ccc(NC(=O)CN2C(=O)CCc3ccccc32)cc1C | nt | nt | 12.9%[46.1 µM] | nt | nt
Cn1c(=NCC(O)COc2ccccc2)sc2ccccc21 (centres undefined) | 22.6 | ? | ? | 17.7 | -12.3%
CCOC(=O)c1ccc(NC(=O)C(Cc2ccccc2)N2Cc3ccccc3C2=O)cc1 (centres undefined) | nt | nt | 11.8%[46.1 µM] | nt | nt
CN(Cc1ccc(F)cc1)C(=O)c1cc(COc2ccc(F)cc2F)on1 | -10.6 | -10.5%[46.1 µM] | -12.4%[46.1 µM] | -2.5 | 3.8%
CC(=O)c1cccc(OCc2cc(C(=O)NC3CCN(Cc4ccccc4)CC3)no2)c1 | -8.0 | nt | nt | -3.1 | 4.4%
CCOC(=O)c1[nH]c2c(c1Cc1ccccc1OC)C(=O)CC(c1ccc(OCC)cc1)C2 (centres undefined) | nt | -5.5%[46.1 µM] | 1.8%[46.1 µM] | nt | nt
COc1ccc(N=C2SC(CC(=O)Nc3ccc(F)cc3)C(=O)N2Cc2ccco2)cc1 (centres undefined) | 28.3 | -7.9% | ? | 11.7 | 11.6%
O=C(COc1ccc(Br)cc1CO)N1CCCc2ccccc21 | -1.0 | 0.7%[46.1 µM] | -18.1%[46.1 µM] | 0.1 | 15.4%
Cc1ccc(CSCC(=O)NCc2ccco2)cc1 | 25.3 | -11.3% | 1.41µM* | 11.3 | -7.2%
C=CCCc1ccc(C#N)c(SCc2c(C(=O)OCC)c3cc(OC(C)=O)c(Br)cc3n2C)n1 | -2.9 | ? | 7.94µM* | -2.7 | 10.0%
CCc1sc(C(=O)Nc2nc(C)cs2)cc1C | 76.1* | ? | nt | 26.5* | -13.0%
Cc1ccccc1C(=O)O/N=C1\CCS(=O)(=O)c2sccc21 | 83.0* | 2.0% | 3.3% | 38.7* | 2.3%
Cc1cccc(Cn2cc(C=O)c3ccccc32)c1 | -3.5 | ? | ? | -1.2 | -11.2%
CCN1CCc2c(sc(NC(=O)C3COc4ccccc4O3)c2C(N)=O)C1 (centres undefined) | 62.2 | 4.4% | -2.5% | 19.0* | -0.3%
COc1cccc(NC(=O)C2(C)CCN2C(=O)CC2CCCC2)c1 (centres undefined) | nt | nt | nt | nt | 10.0%
C/C(Cn1nnc([N+](=O)[O-])n1)=N\NC(=O)c1ccccc1Cl | 27.3 | ? | -29.9% | 22.3* | 55.4%
CCc1c(C(=O)NNC(=O)Nc2ccc3c(c2)OCO3)csc1C | 20.2 | 25.6% | 15.3% | 38.3* | 38.0%
Fc1cccc(CSc2nnc3c(n2)[nH]c2ccccc23)c1 | 44.3 | nt | nt | 19.3* | 6.8%
COc1ccc(/C=C/C(=O)OCC(=O)Nc2ccc(Cl)cn2)cc1 | -16.5 | 8.7% | -30.6% | 2.2 | 5.3%
O=c1cc(NCc2ccccc2)nc2ccccn12 | 37.7 | ? | 1.3% | 16.6* | 4.7%
CCc1ccccc1NC(=O)Nc1nnc(N(CC)c2ccccc2)s1 | nt | -14.3%[46.1 µM] | -8.1%[46.1 µM] | nt | nt
Cc1cc2c(cc1S(=O)(=O)N(CCO)Cc1ccccc1)OCC(=O)N2 | nt | nt | -0.7%[46.1 µM] | nt | nt
CCN(CC)CCNc1ncnc2c1sc1nc(N3CCCC3)c3c(c12)CC(C)(C)OC3 | -15.4 | ? | ? | -1.6 | -13.2%
CCOC(=O)c1c(CSC(=N)N)n(-c2ccc(Br)cc2)c2cc(Br)c(OC(C)=O)cc12 | -22.3 | 13µM* | ? | -7.4 | 5.4%
SMILES | Shiga toxin inh | Marburg entry inh | Lassa entry inh | Cycloheximide cs | AMA1 RON2 block
Cc1ccc(O)c(C(=O)/C=C/c2ccc3c(c2)OCCO3)c1 | 141.6* | nt | nt | 32.9* | ?
Cc1csc(NC(=O)c2ccc(Br)s2)n1 | 136.5* | ? | ? | 42.6* | -10.3%
O=C(Nc1ccncc1)c1cccc(F)c1 | 1.0 | -11.1% | 9.1% | -1.3 | -7.6%
COc1ccc(NC(=O)CCn2cc(C)c3ccccc32)cc1 | 56.1* | -9.5% | ? | 48.3* | -16.3%
CC(C)(C)c1ccc(-c2nnc(N)s2)cc1 | 80.2* | nt | nt | 59.4* | -1.9%
Cc1ccc(NC2=Nc3ccccc3CS2)cc1 | 30.4 | 10µM* | ? | 37.7* | -1.5%
FC(F)Sc1ccc(NC(=S)NC2CCCC2)cc1 | 63.9* | 0.1%[46.1 µM] | 6.7% | 37.8* | 0.3%
CC(SCc1ccccc1)C(=O)Nc1ccccc1Br (centres undefined) | nt | -3.1%[46.1 µM] | ? | 42.3* | 28.3%
